Compound activity deposited in PubChem by National Center for Advancing Translational Sciences (NCATS).
A selection: hits, their analogues and other compounds. The true share with any hit is near 7.3%.
Tau fluor counter: Counterscreen qHTS for Inhibitors of Tau Fibril Formation, Fluorescence Polarization | 280,000 tested, 0.93% active | Potency, µM (series often up to 57.7 µM), for the others: at the top dose activity change, negative = decrease | AID 1463, 2008 | tau K18 P301L Alexa594 fluorescence, heparin fibrillization; note: nearly all actives have a fitted effect of over 55% in size
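Human tau K18 P301L (15 uM unlabeled, 0.24 uM Alexa 594-labeled) in 100 mM sodium acetate pH 7 with 20 uM heparin, 6 hr at 37 C. ThT 30 uM added, 1 hr ambient; Alexa 594 FP and total fluorescence read at 555/632 nm.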
Gal4-VP16 FLuc: VP16 counterscreen qHTS for inhibitors of ROR gamma transcriptional activity | Drosophila S2 Gal4-VP16 UAS-luciferase, luminescence, 20 h | Potency, µM (highest dose often 53.6 µM), without a hit: at the top dose activity, negative = inhibition, most hits filed as inhibitors | 310,000 tested, 3.5% active;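 note: Gal4-VP16 expression switched on by copper sulfate through the metallothionein promoter; nearly all actives have a fitted effect of over 50% in size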
Tau ThT inhib: qHTS for Inhibitors of Tau Fibril Formation, Thioflavin T Binding; recombinant tau K18 P301L (four-repeat tau fragment), heparin-induced fibrillization, ThT fluorescence; 270,000 tested, 2.1% active; Potency, µM (top dose mostly 57.4 µM), for inactives: at the highest dose activity, negative = inhibition, usual class: inhibitors; Microtubule-associated protein tau (Homo sapiens), P10636; note: nearly all actives have a fitted effect of over 55% in size
Target sequence (P10636 561-689 P618L limits assumed): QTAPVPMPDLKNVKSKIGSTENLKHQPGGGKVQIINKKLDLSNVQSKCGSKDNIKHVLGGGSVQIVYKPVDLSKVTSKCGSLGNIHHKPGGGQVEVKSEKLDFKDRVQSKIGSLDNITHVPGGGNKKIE
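In this qHTS, human K18 P301L tau is incubated with compound and heparin for 6 hr at 37 C, and Thioflavin T fluorescence then reports fibril load.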
RORg inh: qHTS for inhibitors of ROR gamma transcriptional activity; Nuclear receptor ROR-gamma (Mus musculus), P51450; Drosophila S2 Gal4-RORgamma UAS-luciferase reporter, 20 h; Potency, µM (series often up to 53.6 µM), inactives show top-dose activity change, negative = inhibition, most hits filed as inhibitors; 310,000 tested, 5.4% active; note: nearly all actives have a fitted effect of over 60% in size
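Using a luciferase readout, inhibitors were identified by reduced reporter activity in Drosophila cells coexpressing a copper-inducible Gal4–ROR gamma fusion and UAS-driven Photinus luciferase, incubated 20 hr after 700 uM copper sulfate.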
Tau FP inhib: qHTS for Inhibitors of Tau Fibril Formation, Fluorescence Polarization. 280,000 tested, 0.39% active. AID 1468, 2008. Potency, µM (top dose mostly 57.7 µM), for the others: top-dose activity, negative = inhibition, most hits filed as inhibitors. K18 P301L tau heparin fibrillization, Alexa594 FP, 6 h; note: nearly all actives have a fitted effect of over 55% in size
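Read-out: fluorescence polarization of Alexa 594-labeled tau (0.24 uM), 555 nm excitation, 632 nm emission. Mixtures held 15 uM unlabeled K18 P301L, compound and 20 uM heparin, pH 7 acetate buffer, incubated 6 hr at 37 C.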
Starred values were filed as active, the others as inactive; [ ] = dose if it differs, or a comment. Calls come from the whole dose curve; as a rule, active = well fitted curve in the direction sought with a large enough effect; inconclusive = small, poorly fitted or top-dose-only effect, or another doubt; inactive = no such curve, though single readings can be large; an effect the other way counts as inactive or inconclusive. % is set by controls: 0 for no effect and ±100 for the full control effect; potency is the fitted concentration of half-maximal effect.

What do the screens show for `C[C@@H](CO)NC(=O)c1ccc2c3n(nc2c1)-c1ccccc1CO3`?
Tau fluor counter: -6.9%; Gal4-VP16 FLuc: inconclusive; Tau ThT inhib: -13.3%; RORg inh: 6.31µM*; Tau FP inhib: 0.1%

Results for CCc1ccc(-c2cc(C)no2)cc1S(=O)(=O)NCCc1ccc(OC)c(OC)c1 ?
Gal4-VP16 FLuc: -12.4%; RORg inh: 28.9%

How did Cc1cc(C)cc(NC(=O)CN(C)S(=O)(=O)c2ccc3[nH]c4c(c3c2)CCCC4)c1 do in these assays?
Tau fluor counter: 4.47µM*[quencher]; Tau ThT inhib: -7.3%; Tau FP inhib: -9.0%

Results for COc1ccccc1NC(=S)N1CCN(c2cccc(C)c2C)CC1 ?
Gal4-VP16 FLuc: 11.2µM*; RORg inh: 11.2µM*

How did Cc1[nH]n(-c2ccccc2)c(=O)c1C=NCCc1ccccc1 do in these assays?
Tau fluor counter: -8.6%; Gal4-VP16 FLuc: 6.3%; Tau ThT inhib: -3.7%; RORg inh: -10.0%; Tau FP inhib: 6.4%

How did Cc1ccc(C)c(S(=O)(=O)NCc2ccncc2)c1 do in these assays?
Tau fluor counter: 6.8%; Gal4-VP16 FLuc: inconclusive; Tau ThT inhib: 2.5%; RORg inh: inconclusive; Tau FP inhib: 12.1%

What do the screens show for `COc1ccccc1OCC(=O)NNC(=O)CCCC(=O)NNC(=O)COc1ccccc1OC`?
Gal4-VP16 FLuc: -11.1%; RORg inh: -1.4%[1.91 µM]

How did CCNC(=S)Nc1cc(Cl)ccc1Oc1ccccc1 do in these assays?
Tau fluor counter: -23.0%; Gal4-VP16 FLuc: 10µM*; Tau ThT inhib: -1.4%; RORg inh: 4.47µM*; Tau FP inhib: inconclusive

How did Cc1[nH]n(-c2ccccc2)c(=O)c1/C=N/NC(=O)c1ccc(O)cc1O do in these assays?
Gal4-VP16 FLuc: 7.08µM*; RORg inh: 1.78µM*

Results for CCOc1ccc(NC(=O)CN2C(=O)COc3ccc(S(=O)(=O)Nc4ccccc4)cc32)cc1 ?
Tau fluor counter: inconclusive; Tau ThT inhib: -5.1%; Tau FP inhib: inconclusive

How did NC(=S)Nc1ccc2cn[nH]c2c1 do in these assays?
Tau fluor counter: -1.1%; Gal4-VP16 FLuc: -6.1%; Tau ThT inhib: 3.7%; RORg inh: -19.4%; Tau FP inhib: -1.0%

How did COc1ccc(-c2nnc(NC(=O)C3=COCCO3)o2)cc1 do in these assays?
Tau fluor counter: 11.8%; Gal4-VP16 FLuc: 2.82µM*; Tau ThT inhib: 0.2%; RORg inh: 3.55µM*; Tau FP inhib: 7.6%

What do the screens show for `Cc1cccc(C)c1N=C1NN=C(c2ccccc2F)CS1`?
Tau fluor counter: -18.2%; Gal4-VP16 FLuc: 10µM*; Tau ThT inhib: inconclusive; RORg inh: 7.94µM*; Tau FP inhib: 8.3%

How did COC(=O)c1ccc(Cl)cc1NC(=O)N1CC=C(c2c[nH]c3ccccc23)CC1 do in these assays?
Tau fluor counter: 11.2µM*[quencher]; Tau ThT inhib: inconclusive; Tau FP inhib: -0.2%

Results for CCc1ccc(CNC(=O)c2ccc(CSc3nc4ccncc4n3Cc3ccc(OC)cc3)cc2)cc1 ?
Tau fluor counter: -27.1%; Tau ThT inhib: 0.7%; Tau FP inhib: 0.3%

How did CCN(CC)S(=O)(=O)c1ccc(NC(=O)NCc2noc3ccc(C)cc23)cc1 do in these assays?
Tau fluor counter: 12.6µM*[quencher]; Tau ThT inhib: 8.2%; Tau FP inhib: 14.1µM*

How did COc1cccc(C2c3[nH]c4ccccc4c3C[C@H]3C(=O)N(C4CCN(Cc5ccccc5)CC4)CC(=O)N23)c1 (some centres undefined) do in these assays?
Gal4-VP16 FLuc: -2.1%; RORg inh: 6.8%

What do the screens show for `O=C(/C=C/c1ccc(Cl)c([N+](=O)[O-])c1)Nc1ccc(N2CCCC2)c(Cl)c1`?
Tau fluor counter: inconclusive; Gal4-VP16 FLuc: inconclusive; Tau ThT inhib: 1µM*; RORg inh: inconclusive; Tau FP inhib: 6.0%

What do the screens show for `CC#CC(=O)N1CCC(CCC(=O)N(C)Cc2ccccc2)CC1`?
Gal4-VP16 FLuc: -13.6%; RORg inh: 0.5%

How did Cc1ccc(/C(N)=N/OC(=O)CCc2ccccc2)cc1 do in these assays?
Tau fluor counter: inconclusive; Gal4-VP16 FLuc: 1.7%; Tau ThT inhib: 31.6µM*; RORg inh: 22.9%; Tau FP inhib: inconclusive
